Measured values reported in PubChem BioAssay (NCI).
Compounds without any hit were thinned out: in the full panel of roughly 83,000, 20% have a hit.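 Negative percent growth values reflect cell death: -40 means 40% of the cells present at the start died, and -100 means all died.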 Unmarked numbers belong to inactive results. Activity calls are given as the source filed them. Rule for the calls: active = growth percent below 10; inactive = the rest.

These molecules were tested on OVCAR-5 ovarian (assay: NCI-60 one-dose screen, 48 h (100 = growth as untreated, 0 = no growth, -100 = all killed)). Conditions: 10 µM unless noted.

Row | Compound | growth
1 | N/N=C(\C(=N\N)c1ccccc1)c1ccccc1 | 102%
2 | C=C(C)[C@@H]1CC[C@]2(C(=O)NS(=O)(=O)c3ccccc3)CC[C@]3(C)[C@H](CC[C@@H]4[C@@]5(C)CC[C@H](OC(=O)NS(=O)(=O)c6ccccc6)C(C)(C)[C@@H]5CC[C@]43C)[C@@H]12 | 15.5%
3 | O=[N+]([O-])c1ccc(N/N=C/c2ccccc2O)nc1 | 60.9%
4 | CN1C(=O)N(C)C2C1NN=c1s/c(=C\c3ccc(C(F)(F)F)cc3)c(=O)n12 (stereo not drawn) | 49.3%
5 | CC(C)c1ccc(-c2cnc3nonc3n2)cc1 | 37.6%
6 | COc1ccc(N=C2CSc3nnc(-c4cc(F)c(Cl)cc4Cl)n3N2)cc1 | -20.5% (active)
7 | O=C1C=CN2C(=O)CC=CC2[C@@H]1O (stereo partly drawn) | 121%
8 | CCCNCCC(C)=O | 101%
9 | O=C(Cc1ccc([N+](=O)[O-])cc1)Oc1ccccc1 | 115%
10 | CN(C)c1ccc(/C=C\c2cccc[n+]2C)cc1 | 49.5%
11 | COc1cccc(NC(=O)OC(C)C)c1 | 96.4%
12 | COC(=O)c1ccc2c(c1)nc(-c1ccc(Cl)cc1)n2-c1cc(C(C)(C)C)[nH]n1 | 121%
13 | Cc1ccc(Nc2cc(Cl)c([N+](=O)[O-])cc2[N+](=O)[O-])cc1 | 46.3%
14 | CCOC(=O)c1cc(C(=O)OCC)c(C)nc1C | 99.8%
15 | O=C(Nc1cccc(C2=NCCN2)c1)c1ccc(N=Nc2ccc(C(=O)Nc3cccc(C4=NCCN4)c3)cc2)cc1 | 76.6%
16 | Cc1c(C(=O)CCl)c(=O)n(-c2ccccc2)n1C | 94.5%
17 | O=C1/C=C/[C@@H](O)[C@@H]2C[C@@H](O)C[C@H]2/C=C/CCC[C@H]([C@@H](O)CO)O1 | 98.5%
18 | CC(=O)N1N=C(C2C(=O)N(C)C(=O)N(C)C2=O)CC1c1ccccc1C(=O)O (stereo not drawn) | 104%
19 | Cn1c(=O)c2c(nc(N/N=C/c3ccccc3Cl)n2C)n(C)c1=O | 95.7%

Row | Compound | growth
20 | O=C1Nc2ccc(Cl)cc2/C1=C\c1c(-c2ccc(F)cc2)nc2ccccn12 | 37%
21 | O=C(O/C(=C/c1ccccc1)C(F)(F)F)c1ccccc1 | 101%
22 | COC(=O)c1ccc2c(c1)nc(-c1cc3ccccc3[nH]c1=O)n2-c1cc(C(C)(C)C)[nH]n1 | 96.6%
23 | O=c1c2cc(Br)cc(Br)c2nc(-c2ccc(Cl)cc2)n1/N=C/c1cccc(F)c1 | 61%
24 | CCOC(=O)Nc1ccc2nc(N3CCCCCC3)sc2c1 | 65.7%
25 | COC(=O)CSc1ccc(Cl)cc1 | 107%
26 | COc1ccc(C(=O)N2N=C(c3ccc(F)cc3)CC2c2cn(-c3ccccc3)nc2-c2ccccc2)cc1 (stereo not drawn) | 95.6%
27 | N=c1nc(N2CCCCC2)cc(N)n1O | 103%
28 | COc1ccc(C2NC(=O)c3cc4c(cc3N2)OCO4)cc1 (stereo not drawn) | 45.3%
29 | O=C1OCC2=C1C(c1ccccc1)c1cc3c(cc1N2CCO)OCO3 (stereo not drawn) | 46.8%
30 | COc1ccc(/C=C/c2nc(NCCCN(C)C)c3ccccc3n2)cc1 | 76.9%
31 | c1ccc(CCn2cccc2)nc1 | 103%
32 | Nc1cc(C(=O)O)cc(C(=O)O)c1 | 105%
33 | Fc1ccc(-c2nc(-c3ccc(-c4nc5ccc(F)cc5[nH]4)cc3)no2)cc1 | 94.7%
34 | N=C(N)c1ccc(NCCNc2ccc(C(=N)N)cc2)cc1 | 95.1%
35 | COc1ccc(CC2c3cc(OC)c(OC)cc3CC[N+]2(C)CCC(=O)OCCCCCOC(=O)CC[N+]2(C)CCc3cc(OC)c(OC)cc3C2Cc2ccc(OC)c(OC)c2)cc1OC (stereo not drawn) | 103%
36 | C=CCN(CC#N)CC=C | 102%
37 | O=C1Nc2ccccc2/C1=C\c1nc(C2CCN(S(=O)(=O)c3ccc(F)cc3)CC2)n2ccccc12 | 88%
38 | COc1ccc(Nc2nc(N)nc3c(=O)[nH]ccc23)cc1 | 107%
